Compound activity from PubChem.
Tau fluor cs – Counterscreen qHTS for Inhibitors of Tau Fibril Formation, Fluorescence Polarization; tau K18 P301L Alexa594 fluorescence, heparin fibrillization; 0.93% of 280,000 active; Potency, µM (top dose mostly 57.7 µM), inactives show top-dose activity change, negative = decrease; also: potency is read from the fitted curve at half-maximal effect; nearly all actives have a fitted effect of over 55% in size
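Human tau K18 P301L (15 uM unlabeled, 0.24 uM Alexa 594-labeled) in 100 mM sodium acetate pH 7 with 20 uM heparin, 6 hr at 37 C. ThT 30 uM added, 1 hr ambient; Alexa 594 FP and total fluorescence read at 555/632 nm.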
TexasRed fluor – Total Fluorescence Counterscreen for Inhibitors of the Interaction of Thyroid Hormone Receptor and Steroid Receptor Coregulator 2. AID 1479, 2009. 0.29% of 280,000 active. Potency, µM (doses to about 106 µM), for the others: at the highest dose fluorescence change, negative = quenching. TRb/SRC2 Texas Red total fluorescence interference; active = well fitted curve in either direction with a large enough effect; inconclusive = small, poorly fitted or top-dose-only effect; also: potency is read from the fitted curve at half-maximal effect
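Flags fluorescent or light-absorbing compounds by total fluorescence, S + 2P, at 555 nm excitation and 632 nm emission. Mixture: 20 nM Texas Red SRC2 peptide, 0.6 uM human TRb LBD, 1 uM T3, 5% DMSO; compound exposure 5 h at ambient temperature.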
Tau fibril FP – qHTS for Inhibitors of Tau Fibril Formation, Fluorescence Polarization; Potency, µM (doses to about 57.7 µM), for inactives: top-dose activity, negative = inhibition, actives largely listed as inhibitors; K18 P301L tau heparin fibrillization, Alexa594 FP, 6 h; Microtubule-associated protein tau (Homo sapiens), P10636; 0.39% of 280,000 active; also: potency is read from the fitted curve at half-maximal effect; nearly all actives have a fitted effect of over 55% in size
Target sequence (P10636 561-689 P618L limits assumed): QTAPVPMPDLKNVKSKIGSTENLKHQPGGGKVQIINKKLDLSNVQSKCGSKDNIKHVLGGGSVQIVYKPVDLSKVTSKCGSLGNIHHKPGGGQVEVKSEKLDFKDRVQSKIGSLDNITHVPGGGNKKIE
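Compound effects on tau fibrillization are measured by Alexa 594 fluorescence polarization (ex 555, em 632 nm). K18 P301L tau is used at 15 uM with 0.24 uM labeled tracer, and 20 uM heparin induces aggregation over 6 hr at 37 C.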
PNC assembly inh – High Content Assay for Compounds that inhibit the Assembly of the Perinucleolar Compartment; PC3M PTB-GFP, PNC prevalence imaging, 16 h; hits give low values; activity change (PNC), negative = inhibition, % at 10 µM; 3.1% of 140,000 active;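 active = readout at or below -70, meaning at least 70% loss of cells showing the perinucleolar compartment, a nuclear body marking cancer cells; inconclusive = readout between -30 and a set limit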;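 also: plate controls were DMSO wells for no effect and camptothecin positive control wells for full effect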
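Read-out is percentage of cells bearing a perinucleolar compartment, from automated 20x imaging of fixed, Hoechst-stained PC3M PTB-GFP cells. Cells were seeded 4 h, then exposed 16 h to compound (23 nl of library stock) in duplicate plates.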
TRb-SRC2 inh – qHTS for Inhibitors of the Interaction of Thyroid Hormone Receptor and Steroid Receptor Coregulator 2. TRbeta-SRC2 peptide binding, fluorescence polarization; receptor liganded with 1 µM T3. AID 1469, 2008. 0.065% of 280,000 active. Thyroid hormone receptor beta (Homo sapiens), P10828. Potency, µM (doses to about 106 µM), for the others: at the top dose activity change, negative = inhibition, most hits filed as inhibitors;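 also: potency is read from the fitted curve at half-maximal effect; plate controls were bound peptide for no effect and peptide without receptor for full effect; nearly all actives have a fitted effect of over 50% in size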
Target sequence (P10828 whole entry, looked up): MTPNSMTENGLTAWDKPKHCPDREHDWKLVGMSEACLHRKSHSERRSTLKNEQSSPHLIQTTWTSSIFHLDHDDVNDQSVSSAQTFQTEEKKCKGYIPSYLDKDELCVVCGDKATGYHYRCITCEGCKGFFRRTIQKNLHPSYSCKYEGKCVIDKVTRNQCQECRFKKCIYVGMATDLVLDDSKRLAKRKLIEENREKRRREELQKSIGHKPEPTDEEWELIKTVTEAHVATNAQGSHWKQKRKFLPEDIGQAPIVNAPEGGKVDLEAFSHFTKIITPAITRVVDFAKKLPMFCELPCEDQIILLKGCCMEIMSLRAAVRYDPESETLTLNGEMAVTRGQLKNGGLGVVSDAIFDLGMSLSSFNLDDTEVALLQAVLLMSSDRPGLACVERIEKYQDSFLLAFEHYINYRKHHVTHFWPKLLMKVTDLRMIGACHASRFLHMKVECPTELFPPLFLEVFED
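Fluorescence polarization of 20 nM Texas Red SRC2 peptide (20-aa NR interaction domain) bound to 0.6 uM human TRb ligand-binding domain, with 1 uM T3, after 5 hr at ambient temperature; inhibition seen as decreased polarization.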
Tau fibril ThT – qHTS for Inhibitors of Tau Fibril Formation, Thioflavin T Binding; Microtubule-associated protein tau (Homo sapiens), P10636; recombinant tau K18 P301L (four-repeat tau fragment), heparin-induced fibrillization, ThT fluorescence; Potency, µM (top dose mostly 57.4 µM), without a hit: top-dose activity, negative = inhibition, hits mostly inhibitors; 2.1% of 270,000 active; AID 1460, 2008; also: potency is read from the fitted curve at half-maximal effect; nearly all actives have a fitted effect of over 55% in size
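Tau K18 P301L fragment (15 uM unlabeled plus 0.24 uM Alexa 594-labeled) in 100 mM sodium acetate pH 7 with compound, fibrillization induced by 20 uM heparin for 6 hr at 37 C. Thioflavin T (30 uM) added, fluorescence read after 1 hr (ex 450, em 510 nm).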
* = called active by the depositor; ? = inconclusive; / = not tested or not shown; [ ] = remark or other dose. Compounds with a hit are over-represented: about 4.6% of the library has one in this group of screens. Unless noted, calls follow the shape of the dose curve; as a rule, active = well fitted curve in the direction sought with a large enough effect; inconclusive = small, poorly fitted or top-dose-only effect, or another doubt; inactive = no such curve, though single readings can be large; an effect the other way counts as inactive or inconclusive. Unless noted, % is scaled to controls: 0 for no effect and ±100 for the full control effect.

SMILES | Tau fluor cs | TexasRed fluor | Tau fibril FP | PNC assembly inh | TRb-SRC2 inh | Tau fibril ThT
C=CCNC(=S)N/N=C/c1ccc(-c2ccc(OC)cc2)o1 | 20µM*[quencher] | -1% | 9% | / | 1% | ?
Cc1cc(=O)oc2cc(OCC(=O)NCc3ccco3)ccc12 | -1% | -2% | 0% | -100* | -5% | -1%
CCN(CC)CCCNc1nc(-c2ccccc2)nc2ccccc12 | -5% | -3% | 4% | -100* | -5% | 4%
Nc1ccc2ncccc2c1N | ? | -3% | ? | 3 | 5% | 25µM*
CCn1c2ccccc2c2cc(NC(=O)C(=O)NCC3CCCO3)ccc21 (stereo not drawn) | ? | 0% | -2% | / | 2% | -15%
COc1ccc(Nc2sc(C(=O)Nc3cccc(Cl)c3)c(N)c2C(=O)Nc2ccccc2OC)cc1 | 11µM*[quencher] | 0% | 14% | -8 | -4% | ?
COc1ccccc1N1CCN(C(=O)c2sc3nc(-c4ccccc4)cn3c2C)CC1 | -17% | 1% | 7% | -95* | 10% | ?
Cc1cccc(C2(c3cccc(C)c3)CC2C(=O)Nc2ccc([N+](=O)[O-])cc2O)c1 (stereo not drawn) | 10µM*[quencher] | -1% | ? | -15 | 0% | ?
Cc1ccc(-c2c(C#N)c(N)nc3c2CCCCCC3)o1 | 8% | 0% | 5% | 29 | 4% | 6%
COc1cc(C)c(S(=O)(=O)N2CCOCC2)cc1C | 0% | 3% | 8% | -100* | -4% | 1%
O=C(CCCO)NNc1c2ccccc2nc2ccccc12 | -14% | -2% | -5% | / | 0% | ?
O=C(/C=C\c1ccco1)NC(=S)Nc1ccccc1O | ? | -4% | -16% | / | -12% | 20µM*
O=C(CNC(=S)N(CCCN1CCOCC1)Cc1cccs1)NCCCN1CCOCC1 | -8% | 0% | -3% | 18 | 1% | ?
O=C(NNc1c2ccccc2nc2ccccc12)c1ccc(O)cc1 | ? | 0% | 2% | ? | -6% | ?
Cc1noc(C)c1CSc1nc2ccccc2s1 | -15% | -1% | -9% | 32 | -18% | ?
Cc1ccc2[nH]c(=O)c(CN(CCCN3CCOCC3)Cc3nnnn3C3CCCC3)cc2c1 | -4% | -1% | 7% | -100* | -3% | -10%
O=C(CSc1nc2ccccc2c(=O)n1CCCN1CCOCC1)c1c[nH]c2ccccc12 | ? | -3% | -15% | / | 8% | 6%
COC(=O)CN1C(C)=Nc2ccc(C)cc2C1c1ccccc1 (stereo not drawn) | -8% | -1% | 2% | / | 1% | -9%
COc1ccc(-c2cn[nH]c2-c2ccc(OCc3ccccc3)cc2O)cc1 | 6.3µM*[quencher] | -5% | ? | / | 0% | -14%
CCc1c(C)nc2ncnn2c1N1CCC(C(=O)N2CCN(c3ccccc3)CC2)CC1 | 8% | -2% | 4% | -88* | 11% | -6%
CCN1C(=O)C=CC1=O | 5% | 0% | ? | / | 1% | -2%
Cc1cc(=O)[nH]c2c(N=Nc3ccc(O)cc3)c(N)nn12 | -26% | -20%[53 µM] | 10% | / | 8%[53 µM] | 8.9µM*
O=C(O)c1cc2nc(-c3ccccc3)cc(C(F)(F)F)n2n1 | -1% | -4% | -1% | -3 | -14% | 5%
COc1ccccc1NC(=O)c1sc2ncn(Cc3cccc4ccccc34)c(=O)c2c1C | -5% | 0.89µM*[quencher] | 14% | -9 | ? | -5%
Cc1c(C(=O)N2CCN(c3ccc(F)cc3)CC2)sc2nc(-c3ccccc3)cn12 | -12% | -4% | -7% | -8 | 7% | -13%
SMILES | Tau fluor cs | TexasRed fluor | Tau fibril FP | PNC assembly inh | TRb-SRC2 inh | Tau fibril ThT
CCc1ccc(NC(=O)N2CC=C(c3c[nH]c4ccccc34)CC2)cc1 | 13µM*[quencher] | -12% | -1% | / | -2% | 7.1µM*
N=c1c2c(-c3ccccc3)c(-c3ccccc3)n(Cc3ccccc3)c2ncn1CCCn1ccnc1 | 7% | -3% | 4% | -98* | 3% | -8%
Nc1cccc(Oc2c(F)c(F)c(Oc3cccc(N)c3)c(F)c2F)c1 | 6.3µM*[quencher] | -2% | ? | / | -1% | ?
COc1ccc(/C=C2\SC(c3ccc(C)cc3)=NC2=O)cc1OC | ? | -3% | ? | 39 | -1% | 11µM*
CC(C)CC(=O)Nc1ccc2nc(SCC(=O)N3CCCC3)sc2c1 | -5% | 4% | 3% | / | -9% | 1%
COCCCNc1oc(-c2ccc(COc3ccc(Cl)cc3)o2)nc1C#N | 11µM*[quencher] | -8% | ? | / | -3% | ?
CCc1ccc(NC(=O)CSc2nc(=O)n(Cc3ccccn3)c3c2CCC3)cc1 | -8% | -1% | -7% | / | -5% | -11%
O=C(N/N=C/c1ccc(-c2ccccc2)o1)c1ccccc1O | -29% | -2% | -11% | / | 1% | ?
Cc1ccc2c(CC(=O)OCc3nc(N)nc(Nc4ccccc4C)n3)coc2c1 | ? | 0% | -13% | ? | -2% | ?
COc1ccccc1C(=O)Nc1ccc2nc(N3CCC(C)CC3)cc(C)c2c1 | 7.9µM*[quencher] | -3% | 18% | / | 9% | 8.9µM*
Cc1ccc(NC(=S)N(CCN(C)C)Cc2cccs2)c(C)c1 | -9% | 1% | 8% | / | 1% | -8%
O=C(N/N=C/c1ccc(-c2ccccc2[N+](=O)[O-])o1)[C@H]1C[C@@H]1c1ccccc1 | ? | 2% | ? | -6 | 1% | 4.5µM*
O=C1CSC(c2cccnc2)N1c1ccccc1 (stereo not drawn) | -11% | -1% | 1% | / | 5% | -8%
COc1ccc(NC(=O)CSc2nc(-c3cc(OC)c(OC)c(OC)c3)[nH]c2-c2ccc(F)cc2)cc1 | 7.1µM*[quencher] | -1% | 9% | / | -4% | ?
Cc1[nH]c2ccccc2c1C(C#N)(C#N)C1C(=O)c2ccccc2C1=O | 4.5µM*[quencher] | -4% | ? | / | -1% | 6.3µM*
C=CCn1c(=O)c2ccccc2n2c(SCC(N)=O)nnc12 | 4% | 1% | 6% | -4 | -12% | 6%
NS(=O)(=O)c1cccc(NC(=O)COc2ncnc3c2cnn3-c2ccccc2)c1 | 7% | 0% | 4% | / | 11% | 6%
